OPRM1-OPRD1 ag: agonists of OPRM1-OPRD1 heterodimerization, primary screen, cell-based, luminescence. AID 504326, 2011. Mu-type opioid receptor (Homo sapiens) + Delta-type opioid receptor (Homo sapiens), …. activation, % at 9.3 µM. 340,000 tested, 0.3% active. cells; in the data active = activation above about 18%;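 note: 0% = vehicle-treated cells and 100% = reference agonist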
HTR5A ag ctr: HTR5A agonists in luminescence cell assay, primary screen, counter-screen for OPRM1-OPRD1 heterodimer agonist project, full-deck HTS | 5-hydroxytryptamine receptor 5A (Homo sapiens), P47898 | 340,000 tested, 0.61% active | cell-based | activation, % at 9.3 µM; in the data active = activation mostly above about 9.5%, no sharp cut-off; inactive = mostly below about 7.6%;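 note: 0% = cells with vehicle only and 100% = reference agonist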
Target sequence (P47898 whole entry, looked up): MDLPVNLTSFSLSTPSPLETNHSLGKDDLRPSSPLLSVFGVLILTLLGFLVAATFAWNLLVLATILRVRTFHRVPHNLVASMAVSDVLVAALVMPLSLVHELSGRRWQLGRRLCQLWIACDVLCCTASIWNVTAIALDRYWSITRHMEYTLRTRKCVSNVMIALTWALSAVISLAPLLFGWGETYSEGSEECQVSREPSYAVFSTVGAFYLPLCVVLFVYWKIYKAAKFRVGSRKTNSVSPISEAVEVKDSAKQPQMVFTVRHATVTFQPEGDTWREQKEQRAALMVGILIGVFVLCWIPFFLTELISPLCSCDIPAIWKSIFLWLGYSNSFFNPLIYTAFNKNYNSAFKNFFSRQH
MOR-DOR inv ag: inverse agonists of MOR-DOR heterodimerization, primary screen, cell-based, luminescence; 340,000 tested, 0.21% active; Mu-type opioid receptor (Homo sapiens) + Delta-type opioid receptor (Homo sapiens), …; inhibition, % at 9.3 µM; cell-based MOR-DOR heterodimer luminescence, inverse agonism; in the data active = inhibition above about 22%, passing the limit was not always enough;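 note: 0% = cells with DMSO and 100% = wells without cells with DMSO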
HTR5A inv ctr: HTR5A inverse agonists in luminescence cell assay, primary screen, counter-screen for OPRM1-OPRD1 heterodimer inverse agonist project, full-deck HTS. HTR5A cell line, inverse agonism. 340,000 tested, 0.083% active. inhibition, % at 9.3 µM; in the data active = inhibition mostly above about 23%, no sharp cut-off; inactive = mostly below about 18%;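 note: 0% = cells with DMSO and 100% = no-cell wells with DMSO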
pCIP destab: p/CIP-EGFP fusion destabilizers, primary screen, fluorescence, F442A cells. AID 1984, 2009. 16 h. 290,000 tested, 0.01% active. Q05BA5. decrease of EGFP signal, % at 10 µM;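 active = EGFP signal decrease of at least 30% at 10 µM or well 3 SD below plate mean, unless failing retest; inactive = the rest, including hits failing retest or dose response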
MIN6 prolif: inducers of MIN6 beta-cell proliferation, primary screen, ATP luminescence, uHTS; MIN6 cells proliferation, ATPlite luminescence, 48 h; cells starved in 0.2% serum; 100% = growth in 10% serum; proliferation, % at 10 µM; 330,000 tested, 0.29% active; AID 2380, 2010;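 active = compounds whose signal lies at least 3.5 SD above the mean of all wells on their plate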;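 note: 0% = DMSO-treated cells in low-serum medium and 100% = 10% serum control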
Starred values were filed as active, the others as inactive; i = inactive; / = no result given. Compounds with a hit are over-represented: about 1.4% of the library has one in this group of screens.

SMILES	OPRM1-OPRD1 ag	HTR5A ag ctr	MOR-DOR inv ag	HTR5A inv ctr	pCIP destab	MIN6 prolif
COC(=O)c1ccc(CNC(=O)c2ccc3c(c2)S(=O)(=O)N=C2CCCCCN23)cc1	-3	8	12	-21	/	1
O=C(Nc1ccccn1)c1ccc2ccccc2n1	-3	8.9*	13	-11	0	-2
CCOC(=O)c1cccc2c1-c1ccccc1/C2=N/O	3	1	-13	-13	-6	-2
COc1cc2[nH]c3c(=O)n4c(nc3c2cc1OC)SCCC4	0	9.9*	1	-25	13	4
O=C(N/N=C/c1sc(=O)n(Cc2ccc(Br)cc2)c1Cl)c1ccco1	27*	26*	-133	-87	-2	-8
CCOc1ccccc1N1CCN(S(=O)(=O)c2ccc(F)c(F)c2)CC1	0	-1	1	-7	-4	-3
CCCCc1ccc(N/C(N)=N/c2nc(C)cc(C)n2)cc1	/	/	/	/	-14	-4
CC(=O)n1cc(N(C(=O)CCl)c2ccc([N+](=O)[O-])cc2)c2ccccc21	20*	27*	-101	-4	12	-4
COC1Cc2ccccc2N(C(=O)N2CCN(CCO)CC2)c2ccccc21 (stereo unspecified)	3	14*	-13	-12	-7	-2
O=C(CN1CCN(c2ccccc2O)CC1)Nc1ccc([N+](=O)[O-])cc1Br	4	11*	-21	-31	0	3
Cc1cccc(NC(=O)c2cc(-c3cccnc3)nc3c(C)cccc23)n1	8	11*	-45	-9	-5	-1
O=c1c2ccccc2nc(/C=C/c2ccccc2)n1CCCO	-3	9.9*	15	-35	-19	-1
CC(C)CC1Nc2ncnc(N3CCN(c4ccccc4)CC3)c2N(Cc2ccccc2)C1=O (stereo unspecified)	0	1	-1	-3	/	-8
Cc1cccc2c1NC(=O)C2(c1ccc(O)cc1)c1ccc(O)cc1	124*	44*	i	-107	-8	3
CC(C)CC(C(=O)N1CCOCC1)N1Cc2ccccc2C1=O (stereo unspecified)	-1	12*	6	-36	-2	0
CN(C)CCN=Cc1c(O)n(-c2ccc(S(=O)(=O)N3CCOCC3)cc2)c(=O)c2ccccc12	0	1	0	0	/	-2
O=C(CCl)N(c1ccccc1)c1c[nH]c2ccccc12	39*	40*	-195	-103	-10	-4
CC[C@@H](C(=O)[C@@H](C)[C@@H](O)[C@H](C)[C@@H]1O[C@@H]([C@@H](CC)C(=O)O)CC[C@@H]1C)[C@H]1O[C@]2(C=C[C@@H](O)[C@]3(CC[C@@](C)([C@H]4CC[C@](O)(CC)[C@H](C)O4)O3)O2)[C@H](C)C[C@@H]1C	104*	40*	i	-115	/	/
COc1ccc(C(=O)NNC(=S)NC(=O)c2cc(-c3ccccc3)nc3ccccc23)cc1	2	-2	-9	21	-2	-3
Cn1c(/C=C/c2ccc(Cl)cc2)nc2ccccc2c1=O	3	9.8*	-14	-37	0	-5
COc1ccc(N(CC(=O)Nc2cccc(C)c2)S(=O)(=O)c2c(C)n[nH]c2C)cc1	-1	7	3	-22	-18	-4
Cc1noc(C)c1COc1ccccc1C(=O)NCCOc1ccccc1	0	-4	2	23	/	0
CCCOc1ccc(C(=O)NNC(=S)NC(=O)c2cc(-c3ccc(Cl)cc3)nc3ccccc23)cc1	-11	-22	61*	75*	-3	-4
CCn1nc(C(=O)OCC(=O)N2CCc3ccccc32)c2ccccc2c1=O	-2	14*	10	-45	-13	0
COc1cc(NC(=O)c2ccccc2)c(OC)cc1NC(=O)CN1C(=O)NC2(CCCCC2)C1=O	3	1	-11	25	/	3
Cc1nc(-c2ccc(C(=O)Nc3ccc(F)cc3)cc2)cs1	9	13*	-64	-37	-25	-4
Cc1ccc(S(=O)(=O)N2[C@@H](c3cccc(Cl)c3)C(C(=O)O)=CC[C@H]2c2ccc3c(c2)OCO3)cc1	-2	-1	12	17	/	-4
CCCC1(C(=O)O)NC(c2ccccc2O)C2C(=O)N(c3cccc(Cl)c3)C(=O)C21 (stereo unspecified)	-3	14*	16	-42	6	-2
C#CCOCCOCCOCCNc1nc(N2CCOCC2)nc(N2CCN(C(=O)Cn3cc(CCCCN)nn3)CC2)n1	-3	4	12	-17	/	/

Source: PubChem BioAssay
